For part of these data: Results with a measured potency or affinity are listed apart.
Columns and labels:
Design in all cases: scale not given: direction of the effect not stated beside the values
[1] = target: Protein translocase subunit SecA (Escherichia coli (strain K12)) (UniProt P10408); assay: Assay to Identify E. coli SecA ATPase Inhibitors; assay type: functional; settings: 30 µM
[2] = target: T1, Ubiquitin-activating enzyme e1, putative (Leishmania donovani (strain BPK282A1)) (UniProt E9BSI1); assay: Leishmania donovani Ubiquitin Activating Enzyme (LdE1); assay type: functional; settings: 30 µM
T1 sequence (whole entry): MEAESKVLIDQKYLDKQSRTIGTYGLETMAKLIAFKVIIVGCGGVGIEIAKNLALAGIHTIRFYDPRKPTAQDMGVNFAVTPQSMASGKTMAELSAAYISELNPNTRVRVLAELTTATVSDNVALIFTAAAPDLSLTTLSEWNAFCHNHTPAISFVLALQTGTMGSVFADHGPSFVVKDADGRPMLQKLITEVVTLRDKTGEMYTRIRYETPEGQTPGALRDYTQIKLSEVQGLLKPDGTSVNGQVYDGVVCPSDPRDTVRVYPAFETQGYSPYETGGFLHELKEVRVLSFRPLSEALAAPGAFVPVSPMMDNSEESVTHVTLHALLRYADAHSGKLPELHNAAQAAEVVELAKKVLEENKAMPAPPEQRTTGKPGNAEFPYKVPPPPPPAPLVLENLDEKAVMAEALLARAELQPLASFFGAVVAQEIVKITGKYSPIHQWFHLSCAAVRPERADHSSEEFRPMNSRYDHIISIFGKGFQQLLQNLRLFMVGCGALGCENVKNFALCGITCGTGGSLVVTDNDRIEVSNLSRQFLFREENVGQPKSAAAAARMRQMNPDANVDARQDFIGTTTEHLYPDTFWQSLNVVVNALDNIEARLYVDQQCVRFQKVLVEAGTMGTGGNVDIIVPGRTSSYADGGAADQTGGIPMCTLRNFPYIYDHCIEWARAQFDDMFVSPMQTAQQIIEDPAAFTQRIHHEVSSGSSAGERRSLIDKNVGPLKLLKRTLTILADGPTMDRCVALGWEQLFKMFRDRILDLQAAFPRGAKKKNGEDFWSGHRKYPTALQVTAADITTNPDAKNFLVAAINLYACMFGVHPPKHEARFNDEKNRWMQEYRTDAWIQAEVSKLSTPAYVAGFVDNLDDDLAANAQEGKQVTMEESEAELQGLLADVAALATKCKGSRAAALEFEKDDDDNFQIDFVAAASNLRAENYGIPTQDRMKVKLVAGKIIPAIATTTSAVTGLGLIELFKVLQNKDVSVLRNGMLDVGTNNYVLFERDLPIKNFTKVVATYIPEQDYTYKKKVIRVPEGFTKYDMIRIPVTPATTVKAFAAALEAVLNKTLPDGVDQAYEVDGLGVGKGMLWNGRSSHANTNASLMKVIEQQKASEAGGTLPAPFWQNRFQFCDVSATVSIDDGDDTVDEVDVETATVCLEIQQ

[3] = target: AMP-activated protein kinase, AMPK (Homo sapiens) (UniProt P54646+O43741+P54619+Q9UGJ0+Q9Y478+Q13131+Q9UGI9); assay: AMP-dependent Kinase enzyme assay. An in vitro enzyme assay that detects ADP turnover that is directly proportional to AMPK activity. This uses naive AMPK that is activated during the assay with MK-8722; assay type: functional; settings: 30 µM
[4] = target: Sialic acid-binding Ig-like lectin 9 (Homo sapiens) (UniProt Q9Y336); assay: Hs-Siglec9 ALPHAscreen SOP 20170721; settings: 10 µM
Trypanosoma cruzi = assay: Trypanosoma cruzi phosphomannomutase and mannose-1-phosphate guanylyltransferase assay; assay type: functional; settings: 10 µM
[5] = target: T2, Arginase-2, mitochondrial (Homo sapiens) (UniProt P78540); assay: in vitro enzyme assay to detect the production of urea directly proportional to the activity of Arginase II; assay type: functional; settings: 33.3 µM; note: in the data most compounds retested in dose-response had high values
T2 sequence (whole entry): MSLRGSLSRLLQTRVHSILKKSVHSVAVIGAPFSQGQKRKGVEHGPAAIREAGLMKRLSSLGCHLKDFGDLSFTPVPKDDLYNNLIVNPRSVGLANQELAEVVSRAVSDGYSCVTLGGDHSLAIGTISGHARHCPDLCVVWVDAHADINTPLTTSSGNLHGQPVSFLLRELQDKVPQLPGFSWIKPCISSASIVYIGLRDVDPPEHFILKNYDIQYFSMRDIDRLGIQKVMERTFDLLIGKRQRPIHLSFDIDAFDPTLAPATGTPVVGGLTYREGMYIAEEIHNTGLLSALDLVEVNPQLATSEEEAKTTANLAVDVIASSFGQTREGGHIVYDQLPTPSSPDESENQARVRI

[6] = target: T3, Proteasome subunit beta (Trypanosoma cruzi) (UniProt O96673); assay: Trypanosoma cruzi proteasome chymotrypsin-like activity (TcProtChymo) assay.; note: in the data most compounds retested in dose-response had high values; assay type: functional; settings: 9.37 µM
T3 sequence (whole entry): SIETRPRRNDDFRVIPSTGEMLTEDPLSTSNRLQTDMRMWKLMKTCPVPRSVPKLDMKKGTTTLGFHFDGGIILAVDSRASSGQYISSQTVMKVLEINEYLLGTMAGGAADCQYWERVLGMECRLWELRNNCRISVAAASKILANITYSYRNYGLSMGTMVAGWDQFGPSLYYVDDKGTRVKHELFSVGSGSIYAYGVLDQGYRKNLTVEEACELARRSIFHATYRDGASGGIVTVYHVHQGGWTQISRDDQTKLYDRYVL

Homo sapiens = organism: Homo sapiens; assay: To identify inhibition of the IFN signalling (Jak-Stat) pathway via expression of an eGFP reporter gene under the control of an IFN-stimulated response element (ISRE) containing MxA promoter.; assay type: functional; settings: 30 µM
[7] = target: T4, Tyrosyl-tRNA synthetase, putative (Trypanosoma cruzi (strain CL Brener)) (UniProt Q4DSP6); assay: Trypanosoma cruzi tyrosyl tRNA synthetase (TcYRS) _High Tyrosine SOP; assay type: functional; settings: 30 µM; note: in the data most compounds retested in dose-response had high values
T4 sequence (whole entry): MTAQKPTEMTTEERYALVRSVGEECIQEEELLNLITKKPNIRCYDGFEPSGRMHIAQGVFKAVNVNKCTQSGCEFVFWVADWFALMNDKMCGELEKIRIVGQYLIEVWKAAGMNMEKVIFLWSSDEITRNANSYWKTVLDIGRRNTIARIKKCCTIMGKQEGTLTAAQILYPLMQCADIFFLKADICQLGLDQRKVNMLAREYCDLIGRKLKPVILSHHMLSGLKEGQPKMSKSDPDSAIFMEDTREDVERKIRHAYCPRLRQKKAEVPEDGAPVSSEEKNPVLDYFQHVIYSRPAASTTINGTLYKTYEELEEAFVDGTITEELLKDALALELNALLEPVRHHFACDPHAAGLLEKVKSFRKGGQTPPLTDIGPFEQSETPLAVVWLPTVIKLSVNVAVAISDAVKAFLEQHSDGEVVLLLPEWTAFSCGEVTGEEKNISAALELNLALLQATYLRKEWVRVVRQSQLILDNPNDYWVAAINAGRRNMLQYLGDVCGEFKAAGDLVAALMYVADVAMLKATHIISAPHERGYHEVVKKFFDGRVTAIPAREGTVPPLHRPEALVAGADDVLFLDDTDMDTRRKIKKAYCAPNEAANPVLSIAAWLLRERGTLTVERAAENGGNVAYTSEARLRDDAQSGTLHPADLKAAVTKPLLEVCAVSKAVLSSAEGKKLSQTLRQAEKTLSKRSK

[8] = target: T4, Tyrosyl-tRNA synthetase, putative (Trypanosoma cruzi (strain CL Brener)); assay: Trypanosoma cruzi tyrosyl tRNA synthetase (TcYRS) SOP; assay type: functional; settings: 30 µM
[9] = target: Chromo domain-containing protein 1 (Saccharomyces cerevisiae (strain ATCC 204508 / S288c) (Baker's yeast)) (UniProt P32657); assay: ScCHD-1 Enzyme Inhibition Assay; assay type: functional; settings: 30 µM; note: in the data most compounds retested in dose-response had high values
Sequence of Chromo domain-containing protein 1 (Saccharomyces cerevisiae (strain ATCC 204508 / S288c) (Baker's yeast)) (P32657 whole entry, the tested form may be a part): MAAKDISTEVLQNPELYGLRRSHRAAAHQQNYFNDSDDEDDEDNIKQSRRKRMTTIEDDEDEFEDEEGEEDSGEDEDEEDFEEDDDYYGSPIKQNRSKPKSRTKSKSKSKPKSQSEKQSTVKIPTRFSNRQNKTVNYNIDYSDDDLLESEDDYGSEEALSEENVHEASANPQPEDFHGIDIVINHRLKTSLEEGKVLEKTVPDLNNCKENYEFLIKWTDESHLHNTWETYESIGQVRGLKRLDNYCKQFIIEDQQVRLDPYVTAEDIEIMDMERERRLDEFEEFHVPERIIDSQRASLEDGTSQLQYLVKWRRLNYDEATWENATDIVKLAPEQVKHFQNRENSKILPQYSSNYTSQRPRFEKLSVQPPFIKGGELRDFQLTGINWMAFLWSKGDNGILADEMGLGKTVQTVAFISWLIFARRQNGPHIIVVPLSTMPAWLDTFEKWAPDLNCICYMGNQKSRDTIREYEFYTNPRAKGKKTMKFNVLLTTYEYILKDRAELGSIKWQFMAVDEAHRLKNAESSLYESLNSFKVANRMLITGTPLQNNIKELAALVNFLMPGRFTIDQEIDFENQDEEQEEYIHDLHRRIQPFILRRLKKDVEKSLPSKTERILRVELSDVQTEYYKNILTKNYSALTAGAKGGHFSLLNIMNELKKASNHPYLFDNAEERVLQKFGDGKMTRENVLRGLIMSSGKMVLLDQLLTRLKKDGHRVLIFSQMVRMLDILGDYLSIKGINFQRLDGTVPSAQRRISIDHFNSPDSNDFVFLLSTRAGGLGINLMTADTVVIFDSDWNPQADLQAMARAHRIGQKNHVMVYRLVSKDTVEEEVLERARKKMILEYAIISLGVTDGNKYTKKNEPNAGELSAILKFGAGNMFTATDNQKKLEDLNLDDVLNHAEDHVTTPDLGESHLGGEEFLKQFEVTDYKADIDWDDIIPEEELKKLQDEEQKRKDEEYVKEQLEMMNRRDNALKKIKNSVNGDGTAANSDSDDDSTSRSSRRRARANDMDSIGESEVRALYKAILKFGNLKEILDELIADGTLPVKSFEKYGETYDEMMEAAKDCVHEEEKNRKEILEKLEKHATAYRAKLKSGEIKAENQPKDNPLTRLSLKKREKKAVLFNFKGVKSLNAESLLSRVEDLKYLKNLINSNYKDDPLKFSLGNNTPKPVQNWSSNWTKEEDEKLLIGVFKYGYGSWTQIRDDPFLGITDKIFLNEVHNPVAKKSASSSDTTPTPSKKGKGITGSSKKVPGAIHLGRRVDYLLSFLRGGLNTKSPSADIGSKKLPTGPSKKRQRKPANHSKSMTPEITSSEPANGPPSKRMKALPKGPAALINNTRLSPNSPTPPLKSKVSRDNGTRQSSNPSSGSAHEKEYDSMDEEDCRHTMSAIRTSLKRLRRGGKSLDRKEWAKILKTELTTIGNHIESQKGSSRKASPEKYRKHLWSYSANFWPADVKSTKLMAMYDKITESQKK

Sequence of Protein translocase subunit SecA (Escherichia coli (strain K12)) (P10408 whole entry): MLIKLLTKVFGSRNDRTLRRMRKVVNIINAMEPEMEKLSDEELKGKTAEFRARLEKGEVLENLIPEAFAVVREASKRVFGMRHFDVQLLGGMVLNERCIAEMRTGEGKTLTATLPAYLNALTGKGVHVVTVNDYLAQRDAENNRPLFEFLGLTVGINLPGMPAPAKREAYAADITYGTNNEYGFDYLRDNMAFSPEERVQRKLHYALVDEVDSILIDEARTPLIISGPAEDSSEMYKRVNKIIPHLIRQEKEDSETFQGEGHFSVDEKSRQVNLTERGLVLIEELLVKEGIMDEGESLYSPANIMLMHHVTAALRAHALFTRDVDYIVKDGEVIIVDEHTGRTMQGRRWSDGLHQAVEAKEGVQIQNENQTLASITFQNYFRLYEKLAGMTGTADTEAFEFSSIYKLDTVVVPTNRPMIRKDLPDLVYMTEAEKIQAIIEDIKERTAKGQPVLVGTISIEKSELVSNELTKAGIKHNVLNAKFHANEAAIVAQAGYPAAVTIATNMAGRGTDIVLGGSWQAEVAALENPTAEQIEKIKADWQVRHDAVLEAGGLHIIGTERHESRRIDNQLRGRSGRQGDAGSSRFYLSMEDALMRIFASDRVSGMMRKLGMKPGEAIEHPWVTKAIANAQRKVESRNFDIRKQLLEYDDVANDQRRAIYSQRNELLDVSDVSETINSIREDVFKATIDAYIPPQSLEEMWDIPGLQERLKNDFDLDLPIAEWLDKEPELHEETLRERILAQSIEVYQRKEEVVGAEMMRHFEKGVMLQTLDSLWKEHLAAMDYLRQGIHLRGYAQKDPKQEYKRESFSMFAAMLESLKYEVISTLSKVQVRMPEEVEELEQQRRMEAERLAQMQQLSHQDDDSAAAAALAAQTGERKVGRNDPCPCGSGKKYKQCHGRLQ
Sequence of Sialic acid-binding Ig-like lectin 9 (Homo sapiens) (Q9Y336 whole entry): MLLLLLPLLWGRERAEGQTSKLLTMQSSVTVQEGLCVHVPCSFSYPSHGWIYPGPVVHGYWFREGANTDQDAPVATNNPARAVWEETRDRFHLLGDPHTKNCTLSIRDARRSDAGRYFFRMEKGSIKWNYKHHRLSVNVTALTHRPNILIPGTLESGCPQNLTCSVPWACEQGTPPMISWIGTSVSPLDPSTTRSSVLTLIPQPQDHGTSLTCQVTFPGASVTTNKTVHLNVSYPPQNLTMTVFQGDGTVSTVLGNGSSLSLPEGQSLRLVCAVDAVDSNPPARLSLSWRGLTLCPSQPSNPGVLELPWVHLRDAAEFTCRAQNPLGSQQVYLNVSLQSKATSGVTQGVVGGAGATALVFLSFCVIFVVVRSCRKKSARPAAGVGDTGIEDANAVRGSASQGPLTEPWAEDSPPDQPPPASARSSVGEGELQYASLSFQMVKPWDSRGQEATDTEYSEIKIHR

| SMILES | Percent Effect [1] [%] | Percent Effect [2] [%] | Percent Effect [3] [%] | Percent Effect [4] [%] | Percent Effect (Trypanosoma cruzi) [%] | Percent Effect [5] [%] | Percent Effect [6] [%] | Percent Effect (Homo sapiens) [%] | Percent Effect [7] [%] | Percent Effect [8] [%] | Percent Effect [9] [%] |
| --- | --- | --- | --- | --- | --- | --- | --- | --- | --- | --- | --- |
| CS(=O)(=O)NC1CCN(C(=O)NCCc2ccccc2F)CC1 | -4.12 | 8.11 | -6.29 | 9.26 | 2.14 | 2.03 | 12 | 10.3 | 6.93 | 25.6 | -11.2 |
| c1cc(CNCc2ccc3c(c2)CCO3)cc(N2CCOCC2)n1 | -6.07 | 5.41 | -3.9 | -3.3 | -3.03 | 0.744 | 6.27 | 2.63 | 2.15 | 6.17 | -4.71 |
| Cc1ccc(CN2CCc3ncnc(-c4cccnc4)c3CC2)o1 | -3.48 | -2.67 | 0.55 | 8.87 | -0.772 | -5.91 | 8.72 | -10.7 | 2.08 | 0 | -3.74 |
| Cc1noc([C@H]2C[C@H]3OCC[C@H]3N(S(=O)(=O)C3CC3)C2)n1 | 0.988 | 11 | -4.86 | 7.79 | -1.19 | -1.6 | 16.7 | 3.43 | 9.38 | 18.5 | -0.433 |
| CC(C)OCCOCc1cccc(NC(=O)NCc2ccncc2)c1 | 2.27 | 13 | -7.84 | -0.138 | -0.295 | -11 | 11.5 | 30.4 | 6.45 | 13.6 | -2.65 |
| CCCc1n[nH]c(C2CN(C(=O)c3cc(F)ccc3OC)CCO2)n1 (stereo unspecified) | -5.9 | 7.89 | -0.379 | 3.53 | 2.33 | -2.52 | 3.3 | -17.2 | 6.4 | 11.1 | -4.7 |

Reference: ChEMBL document CHEMBL3988442, “University of Dundee, Small-Polar-MMV Screening Library” (2021)
